Screens: PubChem BioAssay, National Center for Advancing Translational Sciences (NCATS)
Many of the other results were omitted from the sample, so hits are more common in it than they were.
RORgamma inh – ROR gamma (mouse) transcription inhibition; Drosophila S2 Gal4-RORgamma UAS-luciferase reporter, 20 h; Potency, µM (highest dose often 53.6 µM), usual class: inhibitors; actives 5.4% (n = 310,000); further: nearly all actives have a fitted effect of over 60% in size
Target sequence (P51450 whole entry, looked up, the tested form may be a part): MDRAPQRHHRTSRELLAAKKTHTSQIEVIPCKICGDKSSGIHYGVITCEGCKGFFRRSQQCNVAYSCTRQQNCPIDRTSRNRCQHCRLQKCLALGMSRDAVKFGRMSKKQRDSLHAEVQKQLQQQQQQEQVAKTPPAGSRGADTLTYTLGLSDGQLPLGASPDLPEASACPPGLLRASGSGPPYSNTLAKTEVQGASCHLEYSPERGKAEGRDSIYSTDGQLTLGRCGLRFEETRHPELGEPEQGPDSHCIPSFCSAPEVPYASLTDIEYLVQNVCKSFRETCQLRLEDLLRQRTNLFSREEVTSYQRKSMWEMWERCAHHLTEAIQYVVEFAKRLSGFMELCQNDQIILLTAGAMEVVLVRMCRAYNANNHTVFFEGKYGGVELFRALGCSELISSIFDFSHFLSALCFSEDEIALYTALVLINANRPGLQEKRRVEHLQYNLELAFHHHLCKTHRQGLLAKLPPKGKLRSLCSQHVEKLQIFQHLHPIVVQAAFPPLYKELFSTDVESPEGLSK
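A Gal4/UAS one-hybrid system in insect cells: metallothionein-promoter Gal4–ROR gamma fusion plus Photinus luciferase reporter. Copper sulfate 700 uM final, 20 hr ambient incubation, luminescent detection after 10 min with reagent.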
Giardia killer – kills Giardia lamblia; Giardia lamblia trophozoite viability; activity change, % at 7.66 µM, hits read low; actives 0.15% (n = 340,000); in the data active means activity change below about -80%; inconclusive means between about -30% and that limit;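 further: parasites exposed to compound for two days anaerobically before the ATP read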
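Each well holds 100 Giardia trophozoites and compound. After two days (48 hrs) at 37 deg C in anaerobic conditions, ATP is quantified by luminescence.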
ERG-DNA inh – blocks human ERG Ets domain binding to DNA; P11308; fluorescence polarization, His-ERG Ets domain / labelled DNA; Potency, µM (top dose mostly 76.9 µM), hits mostly inhibitors; actives 0.028% (n = 370,000); active means well fitted inhibition curve with a large enough effect in the polarisation, with a control signal flat; inconclusive means small, poorly fitted or top-dose-only effect, or effect the other way, or a change in a side signal; inactive means no such curve, though single readings can be large or run the other way; the % refers to the polarisation;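 further: polarization taken with two DNA probes labelled with fluorescein and Texas red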
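His-tagged ERG Ets domain (1 uM in the protein solution; 300mM KCl, 50mM Tris-HCl, 1mM EDTA, 1mM DTT, pH 7.5) received compound, then a probe mix of 5 nM fluorescein-DNA and 100nM Texas-615-DNA. Fluorescence polarization was read for both dyes.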
Integrin act MD – activators of alpha7 integrin expression for muscular dystrophy; alpha7betagal myoblasts, beta-gal FDG fluorescence, 48 h; Potency, µM (titrated, usually from 38.3 µM), most hits filed as activators; actives 0.064% (n = 350,000); AID 624291; further: nearly all actives have a fitted effect of over 60% in size
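Alpha7betagal+/- myoblasts (passage 13) were plated 16-24 hr, then exposed to compounds (1:260 dilution of DMSO stock) for 48 hours at 37C. After MPER lysis, β-galactosidase reporter activity was read as FDG fluorescence (ex 480/em 540) after 30 minutes.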
Gal4-VP16 FLuc – Gal4-VP16 reporter inhibition counter-screen. Drosophila S2 Gal4-VP16 UAS-luciferase, luminescence, 20 h. Potency, µM (series often up to 53.6 µM), most hits filed as inhibitors. actives 3.5% (n = 310,000). AID 2546;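 further: Gal4-VP16 expression switched on by copper sulfate through the metallothionein promoter; nearly all actives have a fitted effect of over 50% in size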
Hits are given with their value; - = inactive; ? = inconclusive; . = no result shown; ! = not active in a repeat; [ ] = another dose, or the depositor's remark. Unless noted, the call rests on the fitted dose curve; in most records, active means well fitted curve in the direction sought with a large enough effect; inconclusive means small, poorly fitted or top-dose-only effect, or another doubt; inactive means no such curve, though single readings can be large; an effect the other way counts as inactive or inconclusive.

SMILES	RORgamma inh	Giardia killer	ERG-DNA inh	Integrin act MD	Gal4-VP16 FLuc
CCOc1ccc(NC(=S)N/N=C(\C)Cc2ccc(OC)cc2)cc1	-[10 µM]	-	-	-	?
CCOc1ccc(NC(=S)N(CCOC)C(C)c2cccnc2)cc1 (stereo not drawn)	11µM	-	-	-	-
Cc1ccc(S(=O)(=O)Nc2ccccc2C(=O)N2CCOCC2)cc1	-	-	-	-	-
COc1ccc(Cl)cc1NC(=S)NCc1ccco1	18µM	-	-	-	?
COc1ccc(OC)c(S(=O)(=O)Nc2ccc(O)c3ccccc23)c1	10µM	-	-	-	-[0.365 µM]
CCn1c(C(=O)N2CCC(C(=O)NCCc3ccccc3)CC2)cc2sccc21	.	.	-	.	.
Cc1nc2sccn2c1-c1csc(NCc2ccccc2)n1	?	-	.	-	1µM
CC(=O)OC(C)C	-	.	.	.	-
CCC(=O)Nc1nc2ccc(NC(C)=O)cc2s1	-	-	-	-	-
CC(C)(C)c1ccc(OCC(O)CSc2ncn[nH]2)cc1 (stereo not drawn)	10µM	-	-	-	5.6µM
CSc1cccc(NC(=O)C2CCCN(S(C)(=O)=O)C2)c1 (stereo not drawn)	.	.	.	-	.
O=C(Nc1ccc(NC(=O)c2ccc([N+](=O)[O-])o2)cc1Cl)c1ccco1	-	-92	-	?	-
COc1ccc(C2(C(=O)NCCCN3CCOCC3)CCOCC2)cc1	3.5µM	-	-	-[7.66 µM]	-
CCN(CC)CCNC(=O)c1[nH]c2ccc(OCc3ccccc3)cc2c1C	13µM	-	-	-	-
CCCCC1=NN(C(=O)c2ccco2)C(O)(C(F)(F)F)C1 (stereo not drawn)	6.31µM	-	?	-	17.8µM
O=C(NCCCN1CCOCC1)c1nn(-c2ccccc2)c(=O)c2ccccc12	.	-	-	-	.
C/C(=N\NC(=O)c1cc(Br)ccc1O)c1cccs1	10µM	-	-	?	?
COCCn1c(-c2ccc(OC)cc2)nc2ccccc21	-	-	-	-	-
Cc1cc2n(n1)CCCN2C(=O)Nc1ccc(F)c(Cl)c1	.	.	-	.	.
COc1cccc(/C=N/NC(=O)CNC(=O)CCc2ccccc2)c1O	?	-	-	-	-
Cc1cc(C)c(Cn2c(=O)n(CCC(=O)NCc3ccc4c(c3)OCO4)c(=O)c3ccccc32)c(C)c1	.	.	-	.	.
COc1ccc(NC=O)c(C(=O)CCNC(C)=O)c1	-	.	.	.	-
Cc1cccc(NC(=S)NC2CCSc3ccccc32)c1 (stereo not drawn)	3.5µM	-	-	-	5.6µM
Fc1ccc(Cn2cnc3ccccc32)cc1	-	-	-	-	-
CC(C)C(=O)SCCCCCCC(=O)Nc1nc(-c2ccccc2)cs1	-	.	.	.	?
SMILES	RORgamma inh	Giardia killer	ERG-DNA inh	Integrin act MD	Gal4-VP16 FLuc
C[C@@H](CCc1ccccc1)NC[C@H](O)c1ccc(O)c(C(N)=O)c1	-	.	.	.	-
COc1ccc(NC(=S)NCCc2c[nH]c3ccccc23)c(OC)c1	7.9µM	-	-	-	?
S=c1[nH]nc(COc2ccc(Cl)cc2)n1-c1ccccc1	4µM	-	-	-	3.2µM
Cn1cc(Cl)c(C(=O)Nc2nccs2)n1	-	-	-	-	-
Cc1ccnc(Nc2nc(-c3ccc(O)c(O)c3)cs2)c1	11.2µM	-	-	-	5.62µM
CC(C)C(=O)Nc1ccc(S(=O)(=O)N2CCC(c3nc4ccccc4[nH]3)CC2)cc1	.	-	-	-	.
COc1cc2nc(SCc3ccc(C(F)(F)F)cc3)n(Cc3cccs3)c(=N)c2cc1OC	-	-	-	-	?
COc1ccc(CN(Cc2ccccc2)C(=O)C2CC2)cc1COc1ccc(NC(C)=O)cc1	.	-	.	.	.
O=C1/C(=C/c2ccccc2)CCCc2ccccc21	?	-	-	-	-
CNC(=S)N1N=C(c2ccc(C)cc2)CC1c1ccc(OC)cc1 (stereo not drawn)	11µM	-	-	-	-
COC(=O)c1cc(=O)n(Cc2ccc(OC)c(OC)c2)c(=Nc2ccc(F)cc2)s1	?	-	-	-	?
Cc1ccc(N2CN(CCc3ccccc3)CNC2=S)cc1	5µM	-	-	-	13µM
O=C(CN(c1ccc(Cl)cc1)S(=O)(=O)c1ccc(Cl)c([N+](=O)[O-])c1)NCCc1ccccc1	-	-	-	-	-
O=S(=O)(NC(=S)NC1CCCCC1)c1ccccc1	4.5µM	-	-	-	?
Cc1ccc2ccc3c(c2n1)NS(=O)(=O)c1ccc(C(F)(F)F)cc1-3	.	-	.	.	.
CCOC(=O)C(C(=O)OCC)C(C(=O)OCC)N1CCOCC1 (stereo not drawn)	-	-	-	-	5.6µM
O=S(=O)(c1nccs1)N1CCN(c2nc(-c3cccs3)nc3ccccc23)CC1	.	-	.	.	.
CC(=O)N1CCC2(CC1)CN(Cc1ccccc1)C2	-	.	.	.	-
O=C(NC(=S)Nc1ccccc1)c1ccc(-c2ccccc2)cc1	3.5µM	-	-	-	4.5µM
CCOc1ccc(-c2n[nH]c(=S)c3ccccc23)cc1	7.08µM	-	-	-	10µM
Cc1cc(C)cc(NC(=S)N2CCN(c3ncccn3)CC2)c1	14.1µM	-	-	-	?
Cc1ccc(/C(C#N)=C\c2ccc(N3CCOCC3)o2)cc1	1.8µM	-	.	-	-[0.365 µM]
Cc1cccnc1NCc1ccc(O)c2ncccc12	?	-	-	-	2.8µM
c1ccc(-c2csc(Nc3cccnc3)n2)nc1	?	-	-	?	-
COc1ccc(Br)cc1C(=O)Nc1cccc2ncccc12	-	-	-	?	-
SMILES	RORgamma inh	Giardia killer	ERG-DNA inh	Integrin act MD	Gal4-VP16 FLuc
Cc1cc(=O)c2c(O)c3c(O)cc(=O)c4c3c3c(cc(O)c1c23)C(C)(C)C=4O	7.1µM!	.	.	.	4µM
CC1CCCC(NC(=O)NC(=O)CCl)C1C (stereo not drawn)	3.2µM	-	-	-	5µM
CC1(C)C2CCC(C2)C1C/C=N/NC(N)=S (stereo not drawn)	1.8µM	-	-[15.4 µM]	-	4µM
CN(C)/C=N/C(=S)Nc1ccc(Cl)cc1	6.31µM	-	-	-	-[10 µM]
O=C(NNc1ncccc1Cl)c1c(Cl)cccc1Cl	4µM	-	-	-	14µM
CCOc1ccc(NS(=O)(=O)c2cc(C(=O)N3CCN(c4ccccc4O)CC3)ccc2Cl)cc1	.	-	-	-	.
CNc1nc(-c2ccccc2)[n+](-c2ccc(C)cc2)s1	7.9µM	-	-	-	7.1µM
S=C(N/N=C/c1ccccc1Cl)Nc1cccc(Cl)c1Cl	0.4µM	-	-	-	11µM
CNC(=O)[C@@H]1CCC(=O)N1	.	-	-	-	.
Cc1ccc(C(=O)Nn2c(C)nc3ccccc3c2=O)cc1C	-	-	-	-	-
Cc1ccc(S(=O)(=O)NCC2CCCO2)cc1 (stereo not drawn)	-	-	-	-	-
